# TDP1 block = TDP1 (human) enzyme inhibition. Q9NUW8. recombinant TDP1, AlphaScreen DNA substrate cleavage. Potency, µM (highest dose often 130 µM), for inactives: at the top dose activity change, negative = inhibition, actives largely listed as inhibitors. 350,000 compounds, 0.28% hits. AID 485290; also: potency is read from the fitted curve at half-maximal effect; nearly all actives have a fitted effect of over 40% in size
# Target sequence (Q9NUW8 whole entry, looked up): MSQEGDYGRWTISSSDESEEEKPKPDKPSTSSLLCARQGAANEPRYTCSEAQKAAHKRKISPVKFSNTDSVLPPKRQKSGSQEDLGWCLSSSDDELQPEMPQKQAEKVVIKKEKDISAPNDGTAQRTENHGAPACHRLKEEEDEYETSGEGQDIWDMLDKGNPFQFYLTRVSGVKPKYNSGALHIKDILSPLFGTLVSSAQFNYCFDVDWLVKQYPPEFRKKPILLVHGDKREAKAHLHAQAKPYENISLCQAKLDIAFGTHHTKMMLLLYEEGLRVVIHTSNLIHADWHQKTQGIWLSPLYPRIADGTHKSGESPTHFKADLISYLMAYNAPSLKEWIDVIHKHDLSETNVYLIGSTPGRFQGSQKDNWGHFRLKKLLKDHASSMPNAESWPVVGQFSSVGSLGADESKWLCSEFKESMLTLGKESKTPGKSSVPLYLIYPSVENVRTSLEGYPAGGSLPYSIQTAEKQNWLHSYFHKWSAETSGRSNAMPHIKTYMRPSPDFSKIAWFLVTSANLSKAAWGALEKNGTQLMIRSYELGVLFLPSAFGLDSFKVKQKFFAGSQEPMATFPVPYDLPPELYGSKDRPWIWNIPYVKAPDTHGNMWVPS
#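 Tdp1 1 nM final; 15 min RT w/ cpd; substrate 15 nM, 5 min; beads 10 ug/ml, 10 min; AlphaScreen read. Neg ctrl: no enzyme.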
# ELG1 DNA repair = ELG1-dependent DNA repair inhibition | HEK293T ELG1-luciferase reporter, luminescence, 16 h; DNA damage induced by 5-fluorouridine | Potency, µM (highest dose often 46.1 µM), for the others: top-dose activity change, negative = inhibition, hits mostly inhibitors | 330,000 compounds, 2.3% hits | AID 504467; also: potency is read from the fitted curve at half-maximal effect; nearly all actives have a fitted effect of over 55% in size
#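 Reporter activity after DNA damage by 5-fluorouridine is monitored. Compound-treated cells incubate 16 hr at 37 °C, then ONE-Glo is added for 30 min before luminescence reading.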
# Giardia kill = kills Giardia lamblia | Giardia lamblia trophozoite viability | activity change, % at 7.66 µM, hits read low | 340,000 compounds, 0.15% hits | AID 540267; in the data active = activity change below about -80%; inconclusive = between about -30% and that limit;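 also: parasites exposed to compound for two days anaerobically before the ATP read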
#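 Giardia trophozoites, 100 cells per well, were exposed to compounds for 48 hrs at 37 deg C under anaerobic conditions; viability was then read as ATP content by bioluminescence after 15-30 min at room temperature.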
# TDP1 cell CPT = growth inhibition of DT40 Tdp1-/-;hTDP1 cells with camptothecin (screen for TDP1 inhibitors) | 420,000 compounds, 12% hits | chicken DT40 Tdp1-/-;hTDP1 cells + 20 nM CPT, ATP luminescence, 48 h | AID 686979 | Potency, µM (doses to about 46.2 µM), for the others: at the highest dose activity change, negative = growth inhibition, actives largely listed as inhibitors; also: potency is read from the fitted curve at half-maximal effect; nearly all actives have a fitted effect of over 55% in size
#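 Chicken DT40 Tdp1-/- cells complemented with human TDP1, 400 cells/well, exposed to compounds plus 20 nM camptothecin for at least 48 h at 37 C; viability read as ATP content by CellTiter-Glo luminescence.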
# IL-1B inflam inh = blocks inflammasome-driven IL-1 beta release; 360,000 compounds, 4.7% hits; AID 743279; THP-1 LPS/ATP IL-1B secretion, AlphaLISA, 16 h; hits give low values; activity change, % at 57.5 µM; in the data active = activity change below about -50%; inconclusive = mostly about -30% to -49%
#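 Secreted IL-1B measured by AlphaLISA bead assay after 16 h compound exposure of THP-1 cells; compounds (final up to 57.5 uM) added 1 h before LPS (250 ng/mL) and ATP (1.25 mM) stimulation; lower signal means less secretion.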
# TDP1 cell noCPT = qHTS for Inhibitors of human tyrosyl-DNA phosphodiesterase 1 (TDP1): qHTS in cells in absence of CPT | 420,000 compounds, 15% hits | DT40 Tdp1-/- hTDP1 cells, no CPT, ATP luminescence, 48 h | AID 686978, 2013 | Potency, µM (titrated, usually from 46.2 µM), for inactives: at the highest dose activity change, negative = growth inhibition, most hits filed as inhibitors; also: potency is read from the fitted curve at half-maximal effect; nearly all actives have a fitted effect of over 55% in size
#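 DT40 Tdp1-/-;hTDP1 cells, no CPT (DMSO vehicle only), 400 cells/well; compounds pin-transferred; ≥48 hr, 37 °C; CellTiter-Glo 30 min RT dark, luminescence read.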
# Active calls of the source: *; ? = inconclusive; nt = no result given; [ ] = another dose, or the depositor's remark. Shown are actives, neighbours in structure and some others; about 19% of the full set was active somewhere. Unless noted, calls follow the shape of the dose curve; as a rule, active = well fitted curve in the direction sought with a large enough effect; inconclusive = small, poorly fitted or top-dose-only effect, or another doubt; inactive = no such curve, though single readings can be large; an effect the other way counts as inactive or inconclusive. % is scaled to controls: 0 for no effect and ±100 for the full control effect.
SMILES,TDP1 block,ELG1 DNA repair,Giardia kill,TDP1 cell CPT,IL-1B inflam inh,TDP1 cell noCPT
COc1ccccc1CC(=O)N1CCN(c2cccc(C(F)(F)F)c2)CC1,3.9%,-11.0%,-15.2,23.1µM*,-4.7,13µM*
CSCCC(NC(=O)COc1ccccc1)C(=O)N(C)Cc1c(F)cccc1Cl (stereo unspecified),nt,nt,nt,20.6µM*,-5.6,11.6µM*
O=c1c2c(ncn2C2CCCC2)n(Cc2ccccc2)c(=O)n1CCOc1ccccc1,5.6%,?,-8.7,-6.9%,-6.0,-13.8%
Cc1ccccc1SCC(=O)N1CCN(c2ccc(C(F)(F)F)cn2)CC1,5.4%,?,14.1,?,-92.0*,23.1µM*
Cc1cccc(C(=O)Nc2ccc(N3CCC(CCN4CCOCC4)CC3)c(C(=O)O)c2)c1,25.1µM*,nt,nt,0.5%,nt,-13.1%
O=C(NC(=O)N1CCN(c2ccc([N+](=O)[O-])cn2)CC1)c1ccccc1F,nt,?,-10.8,?,0.6,9.2µM*
O=c1cc(-c2ccccc2)n2c(SCc3ccccc3Cl)nnc2[nH]1,2.6%,nt,nt,4.4%,nt,-0.8%
Cc1cc(C)c(S(=O)(=O)Nc2nnc(C)s2)c(C)c1,3.9%,8.0%,14.9,14.6µM*,11.7,18.4µM*
Cc1ccc(OCC(=O)N(Cc2ccc(Cl)cc2)Cc2ccco2)cc1C,4.9%,nt,nt,?,nt,20.6µM*
CCOc1ccc2nc(NC(=O)c3cnccn3)sc2c1,7.3%,?,?,23.1µM*,-16.0,23.1µM*
CCc1nc2c(OCc3ccccc3C(=O)OC)cccn2c1N(C)C(=O)c1cccs1,nt,nt,nt,?,4.2,29.1µM*
Cc1cc(C)c(Cn2c3ccccc3c3cnn(CC(=O)N4CCCCC4)c(=O)c32)c(C)c1,0.0%,nt,nt,-22.7%,nt,-23.4%
CC1CCCN(C(=O)C2CCN(c3nc(-c4ccccc4)nc4c3CCC4)CC2)C1 (stereo unspecified),6.0%,-23.7%,-13.9,?,-20.0,23.1µM*
CCN(C(=O)CSc1nc2ccccc2n1CC(=O)N(C)C1CCCCC1)c1ccccc1,3.8%,nt,nt,?,nt,?
C=C1CCC2[C@](C)(CO)C(O)CC[C@]2(C)C1C/C=C1/C(=O)OCC1O (stereo partly specified),9.3%[56.1 µM],nt,nt,nt,nt,nt
CC(C)(C)NC(=O)c1oc2ccccc2c1COc1ccccc1,-3.4%,8.0%,-16.0,?,11.7,13µM*
CCOc1ccc(Nc2oc(-c3ccc(Cl)cc3)nc2C#N)cc1,4.1%,?,0.9,?,-9.2,4.11µM*
O=C(N=C1c2ccccc2CN1c1ccc(F)c(Cl)c1)c1cccnc1Cl,9.1%,?,nt,nt,nt,nt
COC(C)c1oc2c(C)c3oc(=O)cc(C)c3cc2c1C (stereo unspecified),nt,nt,-21.4,12.4%,-5.7,-17.7%
CC(C)(C)c1ccc(C(=O)NCC(=O)N2CCC3(CC2)NCCc2[nH]cnc23)cc1,2.6%,24.6%,1.1,-2.0%,7.7,0.0%
CCN(CC)C(=O)c1cccnc1,-0.7%,nt,nt,6.3%,nt,-18.9%
CCCCNC(=O)Nc1nc2ccc(CC)cc2s1,-1.2%,?,-2.2,?,?,?
COc1ccc(CNC(=O)Nc2nc(C(N)CCc3ccccc3)cs2)cc1 (stereo unspecified),nt,nt,nt,?,-56.1*,?
O=C(Nc1cccn2nc(COCCO)nc12)C(c1ccccc1)c1ccccc1,nt,nt,nt,-6.9%,13.6,-13.5%
